Measurements: PubChem BioAssay (NCATS)
Records with an inconclusive call do not appear. Activity calls are given as the source filed them. Unless noted, calls come from the whole dose curve; as a rule, active = well fitted curve in the direction sought with a large enough effect; inconclusive = small, poorly fitted or top-dose-only effect, or another doubt; inactive = no such curve, though single readings can be large; an effect the other way counts as inactive or inconclusive.

Tests used:
[1] = Cell Viability - BJ (AID 421; calls by dose curve;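 note: potency is the fitted concentration of half-maximal effect; cells exposed to compound for 40 hours at 37 °C before readout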); settings: BJ fibroblast viability, qHTS
Outline: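 Cytotoxicity in human BJ foreskin fibroblasts is scored as loss of cellular ATP after a 40-hour exposure, measured by luciferase luminescence. Controls are DMSO and 100 uM tamoxifen.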

[2] = Cell Viability - Jurkat (AID 426;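 active = dose-dependent loss of cell ATP signal giving a full or clear fitted curve, ranked by lower potency value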; note: potency is the fitted concentration of half-maximal effect); settings: qHTS
Outline: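 Cytotoxicity was scored as loss of cellular ATP, measured by luciferase-based luminescence, in Jurkat clone E6-1 cells after 40 h compound treatment; tamoxifen and doxorubicin served as positive controls.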

[3] = Cell Viability - Hek293 (AID 427;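 active = compounds whose dose-response curve shows a full or clear partial loss of cell viability, called from curve shape rather than a numeric limit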;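 note: potency is the fitted concentration of half-maximal effect; cells exposed to compound for 40 hours at 37 °C before reading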); settings: qHTS
Outline: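 qHTS, human embryonic kidney (adenovirus-transformed) cells; 40 hr cpd, 37 °C; CellTiter-Glo ATP luminescence. Norm: DMSO = 0, 100 uM tamoxifen = 100% inhibition. Hill-fit AC50.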

[4] = Cell Viability - MRC5 (AID 434; calls by dose curve;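 note: potency is the fitted concentration of half-maximal effect; potency reflects cytotoxicity seen as loss of intracellular ATP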); settings: MRC5 lung fibroblast viability, qHTS
Outline: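 ATP luminescence read-out (CellTiter-Glo, 20 min RT) after 40 hr, 37 °C compound exposure of 1500 MRC5 cells/well. Data normalized to DMSO (basal) and 100 uM tamoxifen (100% inhibition); AC50 from standard Hill equation.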

[5] = Cell Viability - SK-N-SH (AID 435; calls by dose curve;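 note: potency is the fitted concentration of half-maximal effect; compound exposure lasted 40 h at 37 °C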); settings: SK-N-SH neuroblastoma cell viability qHTS
Outline: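 SK-N-SH neuroblastoma cells (1500/well) treated 40 h at 37 °C in complete medium; viability read as cellular ATP by CellTiter-Glo luminescence. Normalized to DMSO and 100 uM tamoxifen; AC50 from Hill fits of qHTS concentration-response.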

[6] = biological target: Mitogen-activated protein kinase 10 (Mus musculus) (UniProt Q61831); experiment: JNK3 AlphaScreen Assay (AID 530; active = well fitted curve in either direction with a large enough effect, not every such curve was filed as active;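 note: kinase came from lysate of stimulated human HepG2 cells; signal reports phosphorylation of biotinylated GST-cJun 1-79 at Ser73 with 10 µM ATP; % is set by controls: 0 for no effect and ±100 for the full control effect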); settings: JNK3 lysate, c-Jun phosphorylation; series mostly up to 57.1 µM
Outline: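 HepG2 lysate (IL-1b/TNFa pre-activated) + biotin-GST-cJun 1-79 + anti-pSer73 cJun; cpd titration, 15 min RT; ATP 10 uM start; Tris pH 7.6, MgCl2, DTT, vanadate; beads in EDTA buffer; AlphaScreen.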

[7] = Cell Viability - N2a (AID 540); settings: N2a mouse neuroblastoma cell viability; activity change, negative = cytotoxicity: at 92.2 µM (top of the series);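 note: plate controls were DMSO alone for no effect and tamoxifen control for full effect; nearly all actives have a fitted effect of over 45% in size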
Outline: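 In this qHTS cytotoxicity screen, ATP-dependent luciferase luminescence reports viable N2a cells after a 40 hr compound exposure in complete culture medium. Potencies are AC50 values from standard Hill equation fits.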

[8] = Cell Viability - NIH 3T3 (AID 541); settings: NIH 3T3 cell viability, qHTS; activity change, negative = cytotoxicity: at 92.2 µM (top of the series);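 note: plate controls were DMSO alone for no effect and tamoxifen positive control for full effect; nearly all actives have a fitted effect of over 25% in size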
Outline: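 In this cytotoxicity screen, acute toxicity is scored as an ATP drop measured by CellTiter-Glo in NIH 3T3 fibroblasts following a 40 hr, 37 °C incubation with compound.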

[9] = Cell Viability - H-4-II-E (AID 543); settings: H-4-II-E rat hepatoma viability; series mostly up to 92.2 µM; note: % is set by controls: 0 for no effect and ±100 for the full control effect; nearly all actives have a fitted effect of over 35% in size
Outline: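 AC50 from Hill-modelled qHTS concentration-response curves. H-4-II-E rat hepatoma cells in complete medium, 40 hr exposure at 37 °C, viability by CellTiter-Glo ATP luminescence.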

[10] = Cell Viability - SH-SY5Y (AID 544); settings: SH-SY5Y neuroblastoma cell viability; viability change, negative = cytotoxic: at 92.2 µM (top of the series); note: nearly all actives have a fitted effect of over 55% in size
Outline: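 Quantitative HTS in SH-SY5Y neuroblastoma cells, 40 hr treatment at 37 °C, ATP content by luciferase luminescence; AC50 from Hill fits.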

[11] = Cell Viability - Renal Proximal Tubule (AID 545); settings: renal proximal tubule cells viability, primary cells of rat origin; series mostly up to 91.7 µM; note: nearly all actives have a fitted effect of over 40% in size
Outline: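 Rat renal proximal tubule primary cells, 1000/well, exposed to compounds for 40 hr at 37 °C in complete medium; cellular ATP read by CellTiter-Glo luminescence. AC50 from concentration-response fitted with standard Hill equation.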

[12] = Cell Viability - Mesenchymal (AID 546); settings: mesenchymal cells viability, qHTS; series mostly up to 91.7 µM;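 note: cells exposed to compound for 40 hours before reading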
Outline: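 Human renal mesenchymal cells (glomerulus-derived), 1000 cells/well, 5 hr 37 °C pre-incubation; compound 40 hr, 37 °C; CellTiter-Glo, 20 min RT; luminescence; AC50 via Hill equation.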

[13] = Cellular Toxicity (caspase-3) HepG2 (AID 654); settings: HepG2 caspase-3 activation, luminescence; series mostly up to 92.2 µM;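 note: cells exposed to compound for 16 hours before reading; 0% = DMSO alone and 100% = caspase signal from 100 µM tamoxifen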
Outline: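 Concentration-response AC50 values reflect caspase-3/7 induction in HepG2 cells after 16 hours of compound exposure, quantified by luminescence from liberated aminoluciferin and referenced to 100 uM tamoxifen as full stimulation.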

[14] = Cellular Toxicity (caspase-3) HUV-EC-C (AID 656); settings: HUV-EC-C cells, caspase-3 activation (apoptosis), vehicle = 0, 100 µM tamoxifen = 100%; series mostly up to 92.2 µM
Outline: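 HUV-EC-C cells (1000/well) in complete medium, compound-treated 16 h at 37 °C; caspase-3/7 activity read by Caspase-Glo 3/7 luminescence. Normalized to DMSO (basal) and 100 uM tamoxifen (100%); AC50 from Hill-equation concentration-response fits.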

[15] = Cellular Toxicity (caspase-3) SHSY5Y (AID 657); settings: SH-SY5Y caspase-3 activation, DMSO zero, 10 µM staurosporine = 100%; series mostly up to 91.7 µM
Outline: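 SH-SY5Y human neuroblastoma cells, 1500/well, exposed to compound for 16 hours at 37 °C in complete medium. Caspase-3/7 activity read by Caspase-Glo luminescence after 1 hr at room temperature, normalized to DMSO and 10 uM staurosporine; AC50 from Hill fit.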

[16] = Cellular Toxicity (caspase-3) BJ (AID 658); settings: BJ fibroblasts, luminescence, normalized: DMSO 0%, staurosporine 100%; series mostly up to 91.7 µM
Outline: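 qHTS, BJ fibroblasts, 1000 cells/well; 5 hr preincubation, 16 hr compound, 37 °C; Caspase-Glo 3/7 reagent, 1 hr RT; luminescence. DMSO = 0%, 10 uM staurosporine = 100%. Hill-equation AC50.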

[17] = Cellular Toxicity (caspase-3) MRC-5 (AID 659); settings: MRC-5 cells, luminescence, normalized: DMSO 0%, 10 µM staurosporine 100%; series mostly up to 91.7 µM
Outline: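 MRC-5 fibroblasts, 1500/well; 16 h cpd, 37 °C; Caspase-Glo 3/7, 1 h RT; lumi read. Norm: DMSO = 0%, 10 uM staurosporine = 100%. Hill-fit AC50 from qHTS conc-response.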

[18] = Cellular Toxicity (caspase-3) Jurkat (AID 655); settings: Jurkat caspase-3 activation, luminescence; caspase-3 activation: at 92.2 µM (top of the series), DMSO = 0%, tamoxifen = 100%;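 note: cells exposed to compound for 16 h at 37 °C before reading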
Outline: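 Jurkat cells (5000/well) in complete medium exposed 16 h at 37 C; caspase-3/7 activity read by Caspase-Glo luminescence after 20 min at room temperature. Normalized to DMSO and 100 uM tamoxifen; AC50 from Hill fits.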

[19] = Cell Viability - HUV-EC-C (AID 542); settings: HUV-EC-C endothelial cell viability, qHTS; series mostly up to 92.2 µM; note: % is set by controls: 0 for no effect and ±100 for the full control effect; nearly all actives have a fitted effect of over 35% in size
Outline: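 Concentration-dependent ATP loss in HUV-EC-C cells is the measure. Exposure lasts 40 hr at 37 °C; luminescence follows CellTiter-Glo addition, and Hill fits give AC50.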

[20] = Cell Viability - HepG2 (AID 433; calls by dose curve;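 note: potency is the fitted concentration of half-maximal effect; potency for ATP loss meaning cytotoxicity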); settings: qHTS
Outline: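 HepG2 cells, 1500 per well, treated 40 hr at 37 °C in complete medium; viability from intracellular ATP by CellTiter-Glo luminescence. Normalized to DMSO and 100 uM tamoxifen; AC50 from Hill fit of qHTS concentration-response.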

CCC1CO1 (stereo unspecified)
inactive: Potency [1] > 92 µM | Potency [2] > 92 µM | Potency [3] > 92 µM | Potency [4] > 92 µM | Potency [5] > 92 µM | outcome [6] | activity change, negative = cytotoxicity [7] -4.66% | Potency [8] | Potency [9] | Potency [10] | Potency [11] | Potency [12] | Potency [13] | outcome [14] | outcome [15] | outcome [16] | outcome [17]

COc1ccccc1[N+](=O)[O-]
inactive: Potency [1] > 92 µM | Potency [2] > 92 µM | Potency [3] > 92 µM | Potency [4] > 92 µM | Potency [5] > 92 µM | outcome [6] | activity change, negative = cytotoxicity [7] -25.3% | Potency [8] | Potency [9] | Potency [10] | Potency [12] | Potency [13] | caspase-3 activation [18] 10.8% | outcome [14] | outcome [15] | outcome [16] | outcome [17]

Cc1ccccc1C#N
inactive: Potency [1] > 92 µM | Potency [2] > 92 µM | Potency [3] > 92 µM | Potency [4] > 92 µM | Potency [5] > 92 µM | outcome [6] | activity change, negative = cytotoxicity [7] -9.75% | Potency [8] | Potency [19] | Potency [9] | Potency [10] | Potency [11] | caspase-3 activation [18] 0.133% | outcome [14] | outcome [15] | outcome [16] | outcome [17]

O=Cc1c(Cl)cccc1Cl
inactive: Potency [1] > 92 µM | Potency [2] > 92 µM | Potency [3] > 92 µM | Potency [20] > 92 µM | Potency [4] > 92 µM | Potency [5] > 92 µM | outcome [6] | activity change, negative = cytotoxicity [7] -16.5% | Potency [19] | Potency [9] | Potency [10] | Potency [12] | Potency [13] | caspase-3 activation [18] 3.49% | outcome [14] | outcome [15]

Nc1ccc([N+](=O)[O-])c(N)c1
inactive: Potency [1] > 92 µM | Potency [2] > 92 µM | Potency [3] > 92 µM | Potency [4] > 92 µM | Potency [5] > 92 µM | outcome [6] | activity change, negative = cytotoxicity [7] 0.888% | Potency [8] | Potency [19] | Potency [9] | Potency [10] | Potency [11] | Potency [12] | Potency [13] | caspase-3 activation [18] 0.952% | outcome [14] | outcome [15] | outcome [16]

Nc1cccc(S(=O)(=O)O)c1
inactive: Potency [1] > 92 µM | Potency [2] > 92 µM | Potency [3] > 92 µM | Potency [20] > 92 µM | Potency [4] > 92 µM | Potency [5] > 92 µM | outcome [6] | activity change, negative = cytotoxicity [7] -6.89% | Potency [9] | Potency [10] | Potency [11] | Potency [12] | Potency [13] | caspase-3 activation [18] -0.29% | outcome [14] | outcome [15] | outcome [16] | outcome [17]

Cc1ccccc1Br
inactive: Potency [1] > 92 µM | Potency [2] > 92 µM | Potency [3] > 92 µM | Potency [4] > 92 µM | Potency [5] > 92 µM | outcome [6] | activity change, negative = cytotoxicity [7] -5.14% | Potency [8] | Potency [19] | Potency [9] | Potency [10] | Potency [11] | Potency [12] | Potency [13] | caspase-3 activation [18] -0.129% | outcome [14] | outcome [15] | outcome [16] | outcome [17]

Cc1ccc(C)c([N+](=O)[O-])c1
inactive: Potency [1] > 92 µM | Potency [2] > 92 µM | Potency [3] > 92 µM | Potency [4] > 92 µM | Potency [5] > 92 µM | outcome [6] | activity change, negative = cytotoxicity [7] 2.29% | Potency [8] | Potency [19] | Potency [9] | Potency [10] | Potency [11] | Potency [12] | Potency [13] | caspase-3 activation [18] 1.04% | outcome [14] | outcome [15] | outcome [16] | outcome [17]

CC(=O)Nc1ccccc1C
inactive: Potency [1] > 92 µM | Potency [2] > 92 µM | Potency [3] > 92 µM | Potency [4] > 92 µM | Potency [5] > 92 µM | outcome [6] | activity change, negative = cytotoxicity [7] 2.99% | Potency [8] | Potency [19] | Potency [9] | Potency [10] | Potency [11] | Potency [12] | Potency [13] | caspase-3 activation [18] 1.08% | outcome [14] | outcome [15] | outcome [16] | outcome [17]

CC(C)N(C)C
inactive: Potency [1] > 92 µM | Potency [2] > 92 µM | Potency [3] > 92 µM | Potency [4] > 92 µM | Potency [5] > 92 µM | outcome [6] | activity change, negative = cytotoxicity [7] -3.04% | Potency [8] | Potency [19] | Potency [9] | Potency [10] | Potency [11] | Potency [12] | caspase-3 activation [18] -0.157% | outcome [14] | outcome [15] | outcome [16] | outcome [17]

CCC(C)=O
inactive: Potency [1] > 92 µM | Potency [2] > 92 µM | Potency [3] > 92 µM | Potency [4] > 92 µM | Potency [5] > 92 µM | outcome [6] | activity change, negative = cytotoxicity [7] -16.1% | Potency [8] | Potency [9] | Potency [10] | Potency [11] | Potency [12] | Potency [13] | caspase-3 activation [18] -0.0185% | outcome [14] | outcome [15] | outcome [16] | outcome [17]
